# Compound activity: PubChem BioAssay, Broad Institute
# The list is not random: actives were taken first. Their share in the collection is about 2.1%.
# NSD2 HMT inh: NSD2 histone methyltransferase inhibitors, primary screen, biochemical, AlphaScreen, single concentration, set 2 | Histone-lysine N-methyltransferase NSD2 (Homo sapiens), O96028 | NSD2 peptide methylation, 120 min | inhibition, % at 12.5 µM | 310,000 tested, 0.54% active | AID 743445, 2014; in the data active means inhibition above about 50%
# PGC1a acetyl inh: inhibitors of PGC1a acetylation signal, primary screen, cell-based, U2OS, AlphaScreen, inhibitor mode; AlphaScreen anti-acetyl-lysine; with virally co-expressed GCN5 acetyltransferase; inhibition, % at 15.6 µM; 350,000 tested, 0.17% active;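 active means every replicate shows inhibition of at least 40%; inconclusive means mean inhibition at least 40% but some replicate below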;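 further: 0% = neutral control wells and 100% = positive control wells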
# INS-1E GSIS act: GLuc luminescence reporter in INS-1E cells, primary screen for activators of glucose-dependent secretion of insulin; INS-1E GLuc reporter insulin secretion, 2-3 h; activation, % at 16.6 µM; 370,000 tested, 0.61% active; AID 743287, 2014;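 active means lowest replicate activation of at least 40%, so every replicate reaches that level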;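 further: 0% = median of neutral control wells and 100% = median of IBMX positive control wells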
# Env fusion inh: inhibitors of HIV-1 Env-driven cell-cell fusion, primary screen, HeLa-JRFL effector, CEM21 target cells, luciferase; AID 651610, 2012; 360,000 tested, 1.1% active; inhibition, % at 12.3 µM;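 active means mean replicate inhibition score of at least 50 and every replicate individually at or above 50; inconclusive means only one of the two criteria met; inactive means mean below 50 and not all replicates reaching 50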;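 further: 0% = plate neutral controls and 100% = maraviroc near 300 nM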
# AF4-AF9 inh: inhibitors of AF4 peptide binding to AF9, primary screen, biochemical, AlphaScreen, biotin-AF4 peptide, FLAG-AF9, single point; Protein AF-9 (Homo sapiens), P42568; inhibition, % at 10 µM; 350,000 tested, 0.47% active; AID 651704, 2012;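 active means every replicate reaching a set inhibition limit, whatever the replicate mean, cut at about 25% in these data; inconclusive means mean inhibition reaches that limit but some replicates miss it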;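 further: 0% = plate neutral control median and 100% = total signal loss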
# Target sequence (P42568 whole entry, looked up): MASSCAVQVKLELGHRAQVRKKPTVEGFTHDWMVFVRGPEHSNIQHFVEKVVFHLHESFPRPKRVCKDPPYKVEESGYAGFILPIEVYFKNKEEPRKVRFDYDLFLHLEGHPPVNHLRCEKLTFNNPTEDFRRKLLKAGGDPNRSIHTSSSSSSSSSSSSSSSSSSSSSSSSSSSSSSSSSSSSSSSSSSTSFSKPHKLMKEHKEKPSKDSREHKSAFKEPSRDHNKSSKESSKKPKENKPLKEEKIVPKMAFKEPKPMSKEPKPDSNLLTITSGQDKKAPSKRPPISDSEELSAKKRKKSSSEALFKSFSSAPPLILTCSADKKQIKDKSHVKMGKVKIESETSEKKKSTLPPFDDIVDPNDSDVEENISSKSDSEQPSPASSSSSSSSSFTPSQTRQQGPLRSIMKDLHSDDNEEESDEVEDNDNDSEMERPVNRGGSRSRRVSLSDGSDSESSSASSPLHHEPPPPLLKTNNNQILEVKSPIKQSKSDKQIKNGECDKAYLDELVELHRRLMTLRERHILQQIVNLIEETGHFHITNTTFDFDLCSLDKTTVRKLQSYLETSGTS
# The depositor's hits bear a star; ? = inconclusive; . = not tested or not shown; [ ] = dose if it differs, or a comment.
SMILES,NSD2 HMT inh,PGC1a acetyl inh,INS-1E GSIS act,Env fusion inh,AF4-AF9 inh
CSc1ncccc1C(=O)NCCc1ccccc1F,-2.6,-6.1,72.7*,3.0,-2.6
O=C(C1COc2ccccc2O1)N1CCc2ccccc2C1 (stereo not given),0.1,35.0,.,.,.
Cc1cccc(-c2nc(CSCC(=O)N3CCN(c4ccccn4)CC3)c(C)o2)c1,5.4,10.3,.,89.3*,.
Cc1ccc(S(=O)(=O)N(CC(=O)NCCC2=CCCCC2)Cc2ccccc2F)cc1,0.2,-5.0,.,.,.
C[C@H](c1ccccc1)N1C[C@@H](COCc2ccccc2)Oc2cc(N3CC[C@H](O)C3)ccc2S1(=O)=O,.,.,4.7,.,-0.8
O=C(CNCCCO)Nc1cc(C(F)(F)F)cc(NC(=O)CNCCCO)c1Cl,-4.2,.,10.5,-5.7,-5.3
O=C(Nc1cccc(S(=O)(=O)Nc2ccc(Cl)cc2)c1)c1ccc(Cl)nc1,.,.,-32.0,56.3*,-1.1
Cc1ccccc1C(=O)O/N=C/c1c(N2CCOCC2)n(C)c2ccccc12,1.1,6.7,.,60.4*,.
COc1ccc(CCNc2cc(N3CCN(C(=O)c4ccccc4F)CC3)ccc2[N+](=O)[O-])cc1OC,1.2,3.8,.,.,.
COc1ccc(CN2CC3(C2)CN(C(=O)Nc2ccc(F)cc2)[C@@H](CO)c2[nH]c4cc(OC)ccc4c23)cc1,.,-22.1,-26.3,.,43.9*
CC(=O)N1[C@@H]2c3ccc(C4=CCCC4)c(=O)n3C[C@@H]2[C@@H](CO)[C@@H]1C(=O)NCC1CC1,.,-1.1,25.8,.,2.4
C[C@H](CO)N1C[C@H](C)[C@@H](CN(C)C(=O)NC2CCCCC2)Oc2ccc(NC(=O)Cc3ccccc3)cc2CC1=O,.,-1.5,0.9,7.1[16.7 µM],-2.4
CO[C@@H]1CN(C)C(=O)c2ccc(NS(=O)(=O)c3ccccc3)cc2OC[C@H](C)N(C)C[C@@H]1C,.,12.3,12.0,.,-0.6
CCOc1ccc(NC(=O)c2[nH]c(C)c(C(C)=O)c2C)cc1,2.7,.,48.5,5.4,-8.1
CCOC(=O)[C@@H]1[C@H]2COc3ccc(Br)cc3[C@@H]2N2C(=O)N(c3cccc(F)c3)C(=O)[C@@]12C,.,.,-11.1,75.2*,-2.8
Cc1ccc(NC(=S)N2CCC(NC(=O)c3ccc(C)cc3)CC2)cc1,.,.,-21.0,10.1,0.4
CCOC(=O)C1=C(COC(=O)CCCOc2ccccc2)NC(=O)NC1C (stereo not given),4.2,.,-0.8,.,-0.6
CCCCN(CCCNC(=S)NCCCc1cnc[nH]1)c1ccc(Br)cn1,.,.,72.5*,-12.6,22.6
COc1ccc(NC(=O)c2[nH]c(C)c(C(C)=O)c2C)cc1Cl,-0.7,-8.7,.,.,.
CCn1c(C)c(C)c2cc(C(=O)NCCCN3CCCCCC3)ccc21,7.5,-24.8,-13.1,2.4,29.3*
CN1CCc2cccc3c2[C@@H]1Cc1ccc(O)c(O)c1-3,.,4.4,.,.,25.8*
COc1ccc(CCn2c(N3CCN(C)CC3)nc3c2c(=O)[nH]c(=O)n3C)cc1,8.6,9.0,.,.,.
Cc1c(C(=O)Nc2ccc3c(c2)OCCO3)sc2nc(-c3ccccc3)cn12,1.4,-61.9,-31.7,57.0*,.
COc1ccc(/C=C2\CCc3ccccc3C2=O)cc1Cn1cccn1,-3.5,3.1,.,65.3*,.
Cc1ccc(-c2csc3nnc(SCC(=O)Nc4cccc(C)n4)n23)cc1,-1.9,-2.7,3.9,107.0*,.
SMILES,NSD2 HMT inh,PGC1a acetyl inh,INS-1E GSIS act,Env fusion inh,AF4-AF9 inh
O=C1Nc2c(Cl)cc(Cl)cc2C12Nc1ccccc1S2 (stereo not given),-23.9,.,-3.6,55.5*,0.4
COc1ccc(C(Nc2cccc([N+](=O)[O-])c2)P(=O)(OC(C)C)OC(C)C)cc1 (stereo not given),2.3,-4.1,-40.4,57.0*,-4.9
Cc1ccc(S(=O)(=O)N2C[C@H]3[C@H]4C(=O)N(C5CCCCC5)C(=O)[C@H]4CC(=O)[C@H]3[C@@H]2c2ccccc2F)cc1,.,9.2,-6.9,64.5*,-1.0
CCN(CC)CCN(C(=O)c1ccc(Br)s1)c1nc2cc3c(cc2s1)OCO3,0.7,.,9.2,2.9,-0.7
O=C(Nc1ccc([N+](=O)[O-])cc1)Nc1ccc(OC(F)F)c(Cl)c1,-1.4,.,173.9*,42.6,.
CN1c2ccc(C3=CCCCC3)cc2[C@H]2[C@H](CCN2C(=O)C2CCCCC2)[C@@H]1CO,.,-11.1,-15.1,26.7[16.7 µM],30.4*
Cc1noc(C)c1NC(=O)Nc1ccc2c(c1)C(=O)N([C@@H](C)CO)C[C@H](C)[C@H](CN(C)S(=O)(=O)c1cccs1)OCCCC[C@H](C)O2,.,.,-15.6,69.9*[16.7 µM],1.0
Cc1ccc(C(=O)N2CCN(c3ccc(NC(=O)c4ccc5c(c4)OCCO5)cc3)CC2)cc1,-1.0,-5.8,-7.7,64.8*,2.7
O=S(=O)(NC[C@@H]1CC[C@H]2NC[C@H]2O1)c1ccccc1F,.,-2.1,.,.,-2.5
O=C(NNc1ccc([N+](=O)[O-])cc1)C12CC3CC(CC(C3)C1)C2,0.0,-12.2,-11.5,69.3*,.
CCCCOC(=O)/C=C/c1ccc(OC(=O)OC)c(OC(=O)OC)c1,4.7,.,-21.7,.,.
C[C@@H]1CN([C@@H](C)CO)C(=O)c2cc(NC(=O)CCC(F)(F)F)ccc2O[C@@H]1CN(C)S(=O)(=O)c1ccc(F)cc1,.,1.1,-8.0,17.3[16.7 µM],-2.3
Cc1ccc(S(=O)(=O)N2[C@H](CC(=O)OCc3ccccc3)OC[C@@H]2C(C)C)cc1,.,.,-0.9,-9.2,-5.4
COc1ccc(CNS(=O)(=O)c2cc(-c3cc(C)no3)ccc2C)cc1OC,-4.3,-5.7,11.7,-1.2,-3.6
CC=Cc1ccc2n(c1=O)C[C@@H]1[C@@H](CO)[C@H](C(=O)NCc3ccc4c(c3)OCO4)[C@H]2N1C(=O)C1CC1 (mixture of isomers),.,-13.1,9.1,.,1.6
CCCC#Cc1ccc2c(c1)O[C@@H](CN(C)C(=O)C1CCCCC1)[C@H](C)CN([C@H](C)CO)S2(=O)=O,.,2.6,-10.0,62.3*[16.7 µM],.
Cc1ccc(-c2ccc3c(c2)O[C@@H](CN(C)Cc2ccccc2)[C@H](C)CN([C@@H](C)CO)S3(=O)=O)cc1,.,8.2,5.2,23.9[16.7 µM],3.5
Cc1cc(C)nc(SCCC(=O)Nc2cccc3ccccc23)n1,-0.5,5.8,.,.,.
N#C/C(=C\c1ccc(N2CCOCC2)o1)C(=O)NCC1CCCO1 (stereo not given),4.2,5.2,9.0,18.2,2.7
COc1cccc(CN(C(=O)Cc2c[nH]c3ccccc23)C(C(=O)NC2CCCCC2)c2cccs2)c1 (stereo not given),2.9,-0.2,.,90.7*,.
C[C@@H](Oc1ccccc1)c1nnn(Cc2ccccc2)c1-c1c([C@@H](C)Oc2ccccc2)nnn1Cc1ccccc1,.,.,.,73.1*,-0.5
O=c1c2ccccc2nnn1CSc1nnc(COc2ccc(Cl)cc2)n1Cc1ccco1,1.8,2.5,.,70.4*,.
COc1ccccc1-c1ccc2c(c1)O[C@H](CN(C)S(=O)(=O)c1ccc(C)cc1)[C@H](C)CN([C@@H](C)CO)S2(=O)=O,.,-11.5,17.6,42.6*[16.7 µM],-1.3
